Experimental findings from PubChem BioAssay (EPA / NIEHS) are described below.

Values joined by “and” are separate entries in the source; they are usually repeats but may differ in a detail not shown here. Equal entries are not always repeated. Results filed as inconclusive are left out. A structure can be active in one record and inactive in another. Active and inactive are the calls of the source. Rule for the calls, unless noted: active = hit-call score of the fitted dose curve at least 0.9, where 1 is the maximum; inactive = score below 0.9.

Read-out in test [1]: Nuclear factor erythroid 2-related factor 2 (Homo sapiens) (UniProt Q16236)
As to the kind of experiment: LTEA_HepaRG_NFE2L2: Life Technologies and Expression Analysis (LTEA) Assay for Nuclear factor erythroid 2-related factor 2 (NFE2L2) Transcription Factor using HepaRG (AID 2283527).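 Note: TaqMan qRT-PCR transcript level normalised to ACTB GAPDH and POLR2A housekeeping genes.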 To be noted: mRNA level, 48 h; actives raise or lower the signal. The method in brief:
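Differentiated human HepaRG cells in serum-free induction medium were exposed for 48 h to eight concentrations (top 100 uM, half-log dilutions, 0.5% DMSO), in duplicate. NFE2L2 mRNA was quantified by TaqMan qRT-PCR, normalized to ACTB, GAPDH and POLR2A, with bidirectional fitting versus DMSO.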

Read-out in test [2]: succinate dehydrogenase complex iron sulfur subunit B (SDHB), SDHB (gene 6390)
Put plainly: LTEA_HepaRG_SDHB: Life Technologies and Expression Analysis (LTEA) Assay for succinate dehydrogenase complex iron sulfur subunit B (SDHB) using HepaRG (AID 2283528). As to conditions: mRNA level, 48 h; actives raise or lower the signal. The method in brief: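 HepaRG cells (~100,000/well, plated 48 h) exposed in duplicate for 48 h in serum-free induction medium to 8-point half-log series from 100 uM in 0.5% DMSO; mRNA by qRT-PCR normalised to ACTB, GAPDH, POLR2A; bidirectional fit versus DMSO.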

Read-out in test [3]: Signal transducer and activator of transcription 3 (Homo sapiens) (UniProt P40763)
As to the kind of experiment: LTEA_HepaRG_STAT3: Life Technologies and Expression Analysis (LTEA) Assay for Signal transducer and activator of transcription (STAT3) using HepaRG (AID 2283529). To be noted: mRNA level, 48 h; actives raise or lower the signal. The method in brief:
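Differentiated human HepaRG cells in serum-free induction medium were exposed in duplicate for 48 h to eight half-log concentrations up to 100 uM in 0.5% DMSO. STAT3 mRNA was quantified by TaqMan qRT-PCR, normalized to ACTB, GAPDH and POLR2A, and fitted bidirectionally against DMSO.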

Read-out in test [4]: solute carrier (SLCO1B1), SLCO1B1 (gene 10599)
As to the kind of experiment: LTEA_HepaRG_SLCO1B1: Life Technologies and Expression Analysis (LTEA) Assay for solute carrier (SLCO1B1) using HepaRG (AID 2283530). To be noted: mRNA level, 48 h; actives raise or lower the signal. The method in brief: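 Gain or loss of SLCO1B1 mRNA is fitted against the 0.5% DMSO vehicle in human HepaRG liver cells treated 48 h at up to 100 uM in half-log steps. Expression comes from qRT-PCR normalized to endogenous controls.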

Read-out in test [5]: sulfotransferase 2A1 (SULT2A1), SULT2A1 (gene 6822)
Put plainly: LTEA_HepaRG_SULT2A1: Life Technologies and Expression Analysis (LTEA) Assay for sulfotransferase 2A1 (SULT2A1) using HepaRG (AID 2283531). To be noted: mRNA level, 48 h; actives raise or lower the signal. In a few lines:
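Cells were plated and cultured 48 h, switched to serum-free induction medium, then dosed in duplicate for 48 h (8 concentrations, max 100 uM). RNA was isolated and SULT2A1 expression measured by qRT-PCR; gain or loss of signal fitted relative to DMSO.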

Read-out in test [6]: Transforming Growth Factor (TGFA), TGFA (gene 7039)
As to the kind of experiment: LTEA_HepaRG_TGFA: Life Technologies and Expression Analysis (LTEA) Assay for Transforming Growth Factor (TGFA) using HepaRG (AID 2283532). As to conditions: mRNA level, 48 h; actives raise or lower the signal. The method in brief: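 Differentiated human HepaRG cells, plated 48 h then switched to serum-free induction medium, were exposed in duplicate for 48 h to 8-point half-log series from 100 uM in 0.5% DMSO. TGFA mRNA measured by qRT-PCR, normalized to ACTB/GAPDH/POLR2A, bidirectional fit versus DMSO.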

Read-out in test [7]: Transforming Growth Factor (TGFB1), TGFB1 (gene 7040)
As to the kind of experiment: LTEA_HepaRG_TGFB1: Life Technologies and Expression Analysis (LTEA) Assay for Transforming Growth Factor (TGFB1) Transporter using HepaRG (AID 2283533). To be noted: mRNA level, 48 h; actives raise or lower the signal. In a few lines: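 Expression change of TGFB1 in human HepaRG cells is measured after a 48 h chemical exposure, up to 100 uM in 0.5% DMSO vehicle. Curves are fitted in both directions relative to the DMSO baseline.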

Read-out in test [8]: TIMP1, TIMP1 (gene 7076)
As to the kind of experiment: LTEA_HepaRG_TIMP1: Life Technologies and Expression Analysis (LTEA) Assay for TIMP1 using HepaRG (AID 2283534). As to conditions: mRNA level, 48 h; actives raise or lower the signal. The method in brief:
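We dosed human liver HepaRG cultures for 48 hours with up to 100 uM test chemical and measured TIMP1 expression by qRT-PCR. Activity in either direction is fitted relative to the 0.5% DMSO vehicle.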

Read-out in test [9]: Tumor necrosis factor receptor 1 (TNFRSF1A), TNFRSF1A (gene 7132)
Put plainly: LTEA_HepaRG_TNFRSF1A: Life Technologies and Expression Analysis (LTEA) Assay for Tumor necrosis factor receptor 1 (TNFRSF1A) using HepaRG (AID 2283535). As to conditions: mRNA level, 48 h; actives raise or lower the signal. The method in brief: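 Expression of TNFRSF1A in human HepaRG liver cells was measured by qRT-PCR 48 h after chemical dosing (maximum 100 uM). Bidirectional curve fitting used 0.5% DMSO as baseline.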

Read-out in test [10]: Thyroid Hormone Responsive (THRSP), THRSP (gene 7069)
Put plainly: LTEA_HepaRG_THRSP: Life Technologies and Expression Analysis (LTEA) Assay for Thyroid Hormone Responsive (THRSP) using HepaRG (AID 2283536). As to conditions: mRNA level, 48 h; actives raise or lower the signal. In a few lines: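 Differentiated human HepaRG cells were exposed in duplicate for 48 h in serum-free induction medium to eight concentrations (top 100 uM, half-log steps, 0.5% DMSO). Expression was quantified by TaqMan qRT-PCR, normalized to ACTB, GAPDH and POLR2A, with bidirectional fitting against DMSO.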

Read-out in test [11]: UDP glucuronosyltransferase (UGT1A1), UGT1A1 (gene 54658)
As to the kind of experiment: LTEA_HepaRG_UGT1A1: Life Technologies and Expression Analysis (LTEA) Assay for UDP glucuronosyltransferase (UGT1A1) using HepaRG (AID 2283538). As to conditions: mRNA level, 48 h; actives raise or lower the signal. In a few lines: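 HepaRG cells, 0.5% DMSO vehicle, 48 h exposure in serum-free induction medium to 8-point half-log series topping at 100 uM, in duplicate. UGT1A1 mRNA by Fluidigm qRT-PCR, normalized to ACTB/GAPDH/POLR2A; bidirectional fit versus DMSO.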

Read-out in test [12]: UDP glucuronosyltransferase (UGT1A6), UGT1A6 (gene 54578)
As to the kind of experiment: LTEA_HepaRG_UGT1A6: Life Technologies and Expression Analysis (LTEA) Assay for UDP glucuronosyltransferase (UGT1A6) using HepaRG (AID 2283539). As to conditions: mRNA level, 48 h; actives raise or lower the signal. In a few lines:
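Endpoint is UGT1A6 transcript induction or loss in a human liver cell line, quantified by TaqMan qRT-PCR 48 h after dosing. Concentrations ran from 100 uM downward in half-log steps in 0.5% DMSO; activity was fitted in both directions versus vehicle.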

Read-out in test [13]: X-box binding protein 1 (XBP1), XBP1 (gene 7494)
Put plainly: LTEA_HepaRG_XBP1: Life Technologies and Expression Analysis (LTEA) Assay for X-box binding protein 1 (XBP1) using HepaRG (AID 2283540). As to conditions: mRNA level, 48 h; actives raise or lower the signal. The method in brief:
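Human HepaRG monolayers receive test chemical for 48 h across an eight-point half-log series starting at 100 uM. XBP1 mRNA gain or loss is scored against DMSO by qRT-PCR.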

The nature of test [14]: LTEA_HepaRG_LDH_cytotoxicity: Cytotoxicity Assessment in the Life Technologies and Expression Analysis (LTEA) Assay (AID 2283563; active = hit-call score of the fitted dose curve at least 0.9, where 1 is the maximum;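 for AC50: LDH activity released into spent culture medium as a marker of cell death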). The method in brief: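 Human HepaRG hepatic cells are treated with test chemicals for 48 h at up to 100 uM in 0.5% DMSO. Cytotoxicity is scored from medium LDH against the vehicle control.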
Read-out in test [15]: Cellular tumor antigen p53 (Homo sapiens) (UniProt P04637)
Put plainly: LTEA_HepaRG_TP53: Life Technologies and Expression Analysis (LTEA) Assay for Tumor Protein P53 (TP53) using HepaRG (AID 2283537). To be noted: mRNA level, 48 h; actives raise or lower the signal. In a few lines: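 Differentiated HepaRG cells in serum-free induction medium exposed 48 h in duplicate to 8 half-log concentrations, top 100 uM, 0.5% DMSO. TP53 mRNA by TaqMan qRT-PCR (Fluidigm), normalized to ACTB, GAPDH, POLR2A; fitted bidirectionally versus DMSO.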

A short description of test [16]: ATG_XTT_Cytotoxicity: Cytotoxicity Assessment in the Attagene TRANS-FACTORIAL HepG2 Assay (AID 2283584; active = hit-call score of the fitted dose curve at least 0.9, where 1 is the maximum). In a few lines:
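Transfect HepG2 with GAL4-UAS reporter units, dose compound, incubate 24 h, then measure viable cell number by XTT. Fit concentration response against DMSO baseline.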

Test [17] can be described thus: TOX21_p53_BLA_p2_viability: Viability Assessment in the Tox21 HCT-116 p53 Agonism Beta-lactamase Assay, Phase 2 (AID 2283591; active = hit-call score of the fitted dose curve at least 0.9, where 1 is the maximum;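 note: compound exposure lasted 16 h at 37 °C; actives lower the ATP signal meaning cytotoxicity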). In a few lines: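 HCT-116 p53-bla cells (4000/well) rested 5 h at 37C, then received compounds in DMSO (217-fold dilution) for 16 h at 37C, 5% CO2. After the CCF4 read, CellTiter-Glo was added; ATP luminescence was read after 30 min at room temperature.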

In test [18] the target is Cellular tumor antigen p53 (Homo sapiens) (UniProt P04637). As to the kind of experiment: TOX21_p53_BLA_p2_ratio: Tox21 HCT-116 p53 Agonism Beta-lactamase Assay, Ratio, Phase 2 (AID 2283592; active = hit-call score of the fitted dose curve at least 0.9, where 1 is the maximum). The method in brief:
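An inducible beta-lactamase reporter in HCT116 cells signals p53 pathway activation. After 16 h chemical exposure at 37C, cells load CCF4-AM substrate for 2 h at room temperature; activity is the cleaved/uncleaved emission ratio relative to DMSO.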

Test [19] is described as follows: TOX21_p53_BLA_p3_viability: Viability Assessment in the Tox21 HCT-116 p53 Agonism Beta-lactamase Assay, Phase 3 (AID 2283593; active = hit-call score of the fitted dose curve at least 0.9, where 1 is the maximum;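 note: cells exposed to compound for 16 h before reading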). The method in brief:
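HCT-116 cells (4000/well) rested 5 h at 37C, then got DMSO compounds by pin tool (217-fold dilution) for 16 h at 37C, 5% CO2. After the bla read, CellTiter-Glo was added and luminescence read at 30 min, room temperature.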

Test [20] has as its target Cellular tumor antigen p53 (Homo sapiens) (UniProt P04637). Put plainly: TOX21_p53_BLA_p3_ratio: Tox21 HCT-116 p53 Agonism Beta-lactamase Assay, Ratio, Phase 3 (AID 2283596; active = hit-call score of the fitted dose curve at least 0.9, where 1 is the maximum). The method in brief: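 HCT116 p53-bla cells (4000/well) given compound in DMSO (217-fold dilution) after 5 h, incubated 16 h at 37C. CCF4-AM substrate 2 h at room temperature; 460/530 nm emission ratio, gain fitted against DMSO.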

Sequence of Cellular tumor antigen p53 (Homo sapiens) (P04637 whole entry, looked up): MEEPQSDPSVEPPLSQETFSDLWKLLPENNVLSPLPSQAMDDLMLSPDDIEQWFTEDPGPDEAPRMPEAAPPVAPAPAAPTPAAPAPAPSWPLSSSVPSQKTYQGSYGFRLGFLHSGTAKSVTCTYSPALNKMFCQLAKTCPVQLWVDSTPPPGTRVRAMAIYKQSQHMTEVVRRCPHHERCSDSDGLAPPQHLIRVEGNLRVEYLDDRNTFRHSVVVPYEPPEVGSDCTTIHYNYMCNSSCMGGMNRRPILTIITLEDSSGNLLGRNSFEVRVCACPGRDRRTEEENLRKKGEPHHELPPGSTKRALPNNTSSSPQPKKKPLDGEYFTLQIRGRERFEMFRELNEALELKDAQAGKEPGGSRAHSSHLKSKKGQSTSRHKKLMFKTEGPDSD
Sequence of Nuclear factor erythroid 2-related factor 2 (Homo sapiens) (Q16236 whole entry, looked up): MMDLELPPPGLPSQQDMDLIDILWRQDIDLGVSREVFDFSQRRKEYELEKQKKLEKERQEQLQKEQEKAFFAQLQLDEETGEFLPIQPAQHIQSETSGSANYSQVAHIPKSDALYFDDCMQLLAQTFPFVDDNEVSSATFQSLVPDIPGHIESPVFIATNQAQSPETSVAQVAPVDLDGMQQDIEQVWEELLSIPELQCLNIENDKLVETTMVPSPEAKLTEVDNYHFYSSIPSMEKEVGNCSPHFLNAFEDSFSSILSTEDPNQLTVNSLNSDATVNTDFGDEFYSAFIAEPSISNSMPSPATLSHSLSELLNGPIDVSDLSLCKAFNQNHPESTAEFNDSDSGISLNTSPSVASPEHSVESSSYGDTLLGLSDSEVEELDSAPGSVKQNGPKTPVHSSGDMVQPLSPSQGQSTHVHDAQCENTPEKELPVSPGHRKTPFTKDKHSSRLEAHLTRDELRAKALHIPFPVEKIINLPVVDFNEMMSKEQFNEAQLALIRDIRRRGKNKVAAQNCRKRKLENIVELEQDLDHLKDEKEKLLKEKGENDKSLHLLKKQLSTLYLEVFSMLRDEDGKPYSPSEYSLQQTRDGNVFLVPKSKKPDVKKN
Sequence of Signal transducer and activator of transcription 3 (Homo sapiens) (P40763 whole entry, looked up): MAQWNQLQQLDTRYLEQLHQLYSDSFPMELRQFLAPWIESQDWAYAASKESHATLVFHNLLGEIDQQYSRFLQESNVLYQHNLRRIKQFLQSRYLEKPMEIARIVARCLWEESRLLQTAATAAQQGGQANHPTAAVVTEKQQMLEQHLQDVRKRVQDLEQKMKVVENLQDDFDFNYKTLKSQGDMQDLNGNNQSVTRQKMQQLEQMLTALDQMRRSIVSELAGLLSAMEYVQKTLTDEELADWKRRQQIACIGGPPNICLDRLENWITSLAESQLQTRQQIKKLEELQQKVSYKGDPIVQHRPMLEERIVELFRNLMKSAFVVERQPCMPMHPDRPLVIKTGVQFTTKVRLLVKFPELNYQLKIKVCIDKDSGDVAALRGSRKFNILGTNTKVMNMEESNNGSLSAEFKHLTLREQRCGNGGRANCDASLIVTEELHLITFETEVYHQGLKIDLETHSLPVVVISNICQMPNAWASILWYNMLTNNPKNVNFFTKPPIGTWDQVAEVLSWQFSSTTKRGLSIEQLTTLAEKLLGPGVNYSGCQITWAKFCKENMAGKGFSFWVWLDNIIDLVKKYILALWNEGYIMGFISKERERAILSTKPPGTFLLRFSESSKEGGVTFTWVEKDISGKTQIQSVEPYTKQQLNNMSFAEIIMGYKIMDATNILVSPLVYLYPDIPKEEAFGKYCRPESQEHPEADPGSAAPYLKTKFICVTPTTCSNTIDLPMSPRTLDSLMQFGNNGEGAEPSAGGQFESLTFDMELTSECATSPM

The AC50 is the concentration at which the activity in the assay is half-maximal. On to `CC(C)OC(=O)C(C)(C)Oc1ccc(C(=O)c2ccc(Cl)cc2)cc1`, for which the call in [1], in test [2], in test [3], in [4], in [5] and in [6] was inactive. Further, the compound was classed as inactive in test [7], in test [8], in [9], in test [10], in [13] and in test [14]. Also, the half-maximal activity concentration (AC50) in [11] was 3.76 µM (active); in test [12] it was 0.0504 µM (active).
As for `CCc1nc(N)nc(N)c1-c1ccc(Cl)cc1`, the outcome in test [1], in test [2], in [3], in test [4], in [6] and in test [7] was inactive. In addition, the call in [8], in test [9], in [15], in [11], in test [12] and in test [13] was inactive. In addition, the call in test [16], in test [17], in [18] and in test [20] was inactive. In addition, the concentration at half-maximal activity (AC50) in test [10] was 76.3 µM (active); in [14], 66.1 µM (active); in test [17], 17.2 µM (active) and 11.8 µM (active); in [18], 58.9 µM (active) and 27 µM (active); in test [19] it was 46.1 µM (active) and 18.5 µM (active).
With `CN(C)C(=O)NC1(c2ccccc2)CCN(CC[C@@]2(c3ccc(F)c(F)c3)CN(C(=O)c3ccccc3)CCO2)CC1`, the compound was classed as inactive in test [1], in test [2], in test [3], in [4], in [6] and in test [7]. For the same compound, the compound was classed as inactive in test [8], in test [9], in [15], in test [11], in test [12] and in test [13]. For the same compound, the compound was called inactive in [17], in test [18] and in [20]. Moreover, the AC50 in [5] was 25.3 µM (active); in [10], 29.7 µM (active); in test [14], 73.5 µM (active).
Regarding `CC(=O)OC1CC(C)OC(C)O1` (configuration not stated), the result in [1], in test [2], in test [3], in [4], in test [6] and in [7] was inactive. The compound was classed as inactive in test [8], in test [9], in test [10], in [11], in test [12] and in test [13]. The result in test [14] and in test [16] was inactive.
